Rows were chosen to be rich in hits. Some 2.4% of all compounds tested hit in one or more screens of this group.
Nrf2 block: blocks Nrf2 signaling; A549 ARE-Fluc reporter, luciferase luminescence, 18-24 h; 360,000 tested, 2.1% active; Potency, µM (top dose mostly 46 µM), without a hit: at the highest dose activity change, negative = inhibition, usual class: inhibitors; also: % is scaled to controls: 0 for no effect and ±100 for the full control effect; nearly all actives have a fitted effect of over 60% in size
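Nrf2 activity is the BugLite luminescence, read 15 min after reagent at room temperature, following CellTiter-Fluor cytotoxicity readout (30 min, 37C). Compound titrations were applied for 18-24 h to 5000 A549 ARE_Fluc cells/well in 5% FBS OPTI-MEM.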
Nrf2 ARE act: Nrf2 pathway activation. AREc32 ARE-luciferase reporter (MCF7-derived line), luminescence, 24 h. Potency, µM (top dose mostly 46.1 µM), inactives show at the top dose activation, hits mostly activators. 410,000 tested, 0.31% active; also: % of control where 0% means no effect; nearly all actives have a fitted effect of over 65% in size
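Cells of the AREc32 ARE-luciferase line are plated in OPTI-MEM containing 5% FBS and left overnight at 37 deg C. Compounds are pinned in, incubation continues 24 hr, and firefly luciferase signal is then measured.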
PINK1 expr mod: changes PINK1 expression; PINK1 immunofluorescence, high-content cytometry, 24 h; Potency, µM (highest dose often 76.6 µM), without a hit: at the highest dose activation (PINK1 increase), most hits filed as activators; 410,000 tested, 0.2% active; AID 624263; active = well fitted activation curve with a large enough effect; inconclusive = small, poorly fitted or top-dose-only effect; cell line not stated here; also: % of control where 0% means no effect; nearly all actives have a fitted effect of over 65% in size
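Stable cell line, 250 cells/well, 12 h attachment; compounds pinned at 5 concentrations, 24 h; CCCP control. Fixed with nuclear dye, primary antibodies 12 h at 10 degrees C, secondary plus cell stain; laser-scanning cytometer read.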
A549 viability: kills or reduces viability of A549 cells in Nrf2 counter-screen. A549 ARE-Fluc cells, CellTiter-Fluor viability, 18-24 h. Potency, µM (doses to about 46 µM), without a hit: top-dose activity change, negative = cytotoxicity, hits mostly inhibitors. 390,000 tested, 0.16% active. AID 504648; also: % is scaled to controls: 0 for no effect and ±100 for the full control effect
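A549 ARE_Fluc cells in 5% FBS OPTI-MEM were exposed to compounds in concentration-response for 18-24 h at 37 deg C. Viability was read by CellTiter-Fluor fluorescence (Ex 405/Em 525) after 30 min, before the luciferase read.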
Epigenetic derep: regulators of epigenetic silencing causing reporter derepression in mouse cells; murine LDR cells, GFP reporter derepression, 30 h; Potency, µM (doses to about 53.9 µM), for the others: at the top dose GFP activation, most hits filed as activators; 280,000 tested, 0.2% active; AID 1865; also: % of control where 0% means no effect; nearly all actives have a fitted effect of over 60% in size
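Murine LDR cells carrying a silenced, genomically integrated CMV-driven GFP reporter were exposed to compound for 30 hours at 37 C. After PBS washes, GFP-positive cells (20–120 um objects) were counted by laser-scanning microplate cytometry.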
* marks the source's active call; other numbers are inactive results; ? = inconclusive; nt = not tested or not shown; [ ] = another dose, or the depositor's remark. Unless noted, calls follow the shape of the dose curve; as a rule, active = well fitted curve in the direction sought with a large enough effect; inconclusive = small, poorly fitted or top-dose-only effect, or another doubt; inactive = no such curve, though single readings can be large; an effect the other way counts as inactive or inconclusive. Potency is read from the fitted curve at half-maximal effect.

SMILES | Nrf2 block | Nrf2 ARE act | PINK1 expr mod | A549 viability | Epigenetic derep
CN(Cc1ccccc1)C(=O)c1ccc(NC(=O)Cc2ccc(NC(=O)C3CCN(C(=O)CCc4ccccc4)CC3)cc2)cc1 | ? | 2% | 0% | 5% | nt
COc1cccc(C(=O)N(Cc2cc3ccc(C)cc3nc2N(C)C)C2CC2)c1OC | nt | nt | 2% | nt | nt
COc1cc(/C=C/C(=O)Nc2ccc(OC)c(S(=O)(=O)N3CCOCC3)c2)ccc1OC(F)F | 18µM* | 0% | 12% | -26% | nt
O=C(CCC1N=C2c3ccccc3N=C(SCc3cccc(Cl)c3)N2C1=O)NCc1ccco1 (configuration not stated) | -27% | 0% | 2% | -13% | -2%
O=C(c1ccco1)[C@@H]1[C@@H]2C(=O)N(c3ccccc3)C(=O)[C@@H]2C2c3ccccc3C=CN21 (some centres not stated) | 3% | 10% | 2%[38.3 µM] | -10% | 1%
N#CC1=C(N)Oc2ccc3ccccc3c2C1c1cccnc1 (configuration not stated) | ? | 3% | 13% | -10% | -1%
COc1ccc(Br)cc1CN(C)C(=O)CNC(=O)c1ccc2ccccc2c1 | 18µM* | 0% | 0% | ? | nt
COc1cc(OC)cc(C(=O)NC(=S)NNC(=O)[C@H]2C[C@@H]2c2ccccc2)c1 | ? | 0% | 0% | -6% | 1%
COc1ccc(CNCc2c(C(=O)O)c(C)n(Cc3ccccc3C)c2C)cc1OC | 5% | 3% | 1% | 0% | 13%
Cc1nc2sccn2c1CN1CCOc2ccc(CN3CCN(c4ccc(F)cc4)CC3)cc2C1 | nt | nt | 0% | nt | nt
O=C(NCC(c1cccs1)S(=O)(=O)c1cccs1)c1ccccc1 (configuration not stated) | nt | 6% | 0% | -5% | 4%
Cc1ccccc1CS(=O)(=O)c1snnc1C | ? | 10% | -2% | nt | -1%
Oc1c(C(Nc2ccccn2)c2ccccn2)ccc2cccnc12 (configuration not stated) | ? | 0% | 0% | -11% | 3.5µM*
Cc1cccc(NS(=O)(=O)c2ccc(C(=O)NCC(c3ccco3)N3CCCCC3)cc2)c1C (configuration not stated) | 21µM* | 7% | 1% | -26% | nt
O=C(Nc1ccc2ccccc2c1)c1ccccc1Cl | nt | 21% | 2% | nt | nt
COc1ccc(Cc2nc(-c3ccc(-n4cccc4)cc3)no2)cc1OC | 16µM* | 21% | 2% | 2% | -1%
Cc1ccc(C(=O)O/N=C(\N)c2cccc([N+](=O)[O-])c2)cc1 | ? | ? | 0%[38.3 µM] | -7% | 0%
O=C(NCC1CCCO1)c1ccc(COc2ccc(Br)cc2)cc1 (configuration not stated) | 16µM* | 2% | 2% | -3% | ?
Cc1cc(Cl)ccc1Oc1nccc(N(C)C)c1C#N | 23µM* | 1% | nt | -17% | 0%
O=C(Nc1cccc2nsnc12)c1cccs1 | ? | 7.9µM* | 1% | -11% | 1%
COc1ccc(/C=C/c2ccc3cccc(O)c3n2)c(OC)c1OC | ? | 22µM* | 6% | -8% | nt
COc1ccc(CNC(=O)C2=C(C)C(=O)OC23CCN(C(C)=O)CC3)cc1 | ? | -1% | 0% | ? | -1%
Cc1ccc(NS(=O)(=O)c2cc3c(cc2C)NC(=O)CO3)cc1C | -16% | nt | nt | 1% | nt
CC(=O)c1ccccc1-c1ccc2c(c1)CC(CNC(=O)c1cc(C)on1)O2 (configuration not stated) | nt | nt | 0% | nt | nt
COc1ccc(NC(=O)/C(C#N)=C/c2cc(C)n(-c3ccc(N4CCOCC4)c([N+](=O)[O-])c3)c2C)cc1 | 6.5µM* | -1% | 4% | -12% | 0%
SMILES | Nrf2 block | Nrf2 ARE act | PINK1 expr mod | A549 viability | Epigenetic derep
Cc1ccccc1-c1csc2ncnc(Sc3nnnn3C)c12 | -10% | nt | nt | 1% | nt
C=CCn1c(SCC(=O)N2c3ccccc3Sc3ccccc32)nnc1-c1ccco1 | 0% | 4% | 0% | -6% | 1%
O=C(NNc1ccccc1F)c1cccs1 | ? | nt | 0% | 4% | nt
COC(=O)c1cc(=O)n(Cc2ccco2)c(=Nc2ccc(F)c(Cl)c2)s1 | 26µM* | -5% | 1% | ? | 0%
Cc1nc2ccc(S(=O)(=O)N3CCN(S(=O)(=O)c4c(F)cccc4F)CC3)cc2s1 | -5% | nt | nt | -3% | nt
O=C(Nc1cc(Cl)ccc1-n1cncn1)c1ccco1 | 1% | 10µM* | -1% | 2% | nt
O=C(/C=C/c1ccccc1)NC(NC(=S)Nc1ccc(C(=O)O)cc1)C(Cl)(Cl)Cl (configuration not stated) | 10% | -1% | 13% | -6% | -1%
CCN1C(=O)CC(CC(=O)N2CCC(c3nc4ccc(F)cc4[nH]3)CC2)(c2ccccc2C)C1=O (configuration not stated) | nt | nt | 1% | nt | nt
COc1ccc(OCC(=O)N2CCN(S(=O)(=O)c3ccc(Cl)s3)CC2)cc1 | -6% | 0% | 3% | 28% | nt
Cc1ccccc1Cn1nc(C)c(NC(=O)c2cc(CC(C)C)on2)c1C | ? | 0% | 0% | 4% | 4%
CCOC(=O)c1c(C)nc2sc3c(=O)n(-c4ccc(C(C)=O)cc4)nnc3c2c1-c1ccc(Cl)cc1 | 18µM* | 0% | -1% | ? | -2%
CCOC(=O)[C@H]1O[C@@H]1C(=O)N[C@@H](CC(C)C)C(=O)NCCC(C)C | 10% | 5% | 1% | 21µM* | -4%
COc1cccc(C2c3c(ncn(-c4ccccc4C)c3=N)Oc3ccc4ccccc4c32)c1 (configuration not stated) | -6% | nt | nt | -10% | nt
CC(=O)Nc1cccc(NC(=O)CSc2ncc(-c3ccc(Cl)cc3)n2Cc2ccco2)c1 | 18µM* | -1% | -1% | -26% | -1%
Nc1nc(-c2ccc(Cl)cc2)nnc1-c1ccc(Br)cc1 | ? | -1% | 45µM* | 1% | ?
CC(C)C[C@@H](CN1CCCC1CN1C(=S)NC[C@@H]1Cc1ccc(O)cc1)N1C[C@H](Cc2ccc(O)cc2)N(CC2CCCCCC2)C1=S (some centres not stated) | 21µM* | -3% | -1% | -7% | nt
COc1cc(CN2C(=O)CC[C@@H]3CN(Cc4ccccn4)CC[C@@H]32)cc(OC)c1OC | nt | nt | 2% | nt | nt
Nc1ccc(S(=O)(=O)Nc2cccc3cccnc23)cc1 | 11% | nt | nt | 3% | nt
Cc1ccccc1NC(C)C(=O)N/N=C/c1ccccc1OCc1cccc(Br)c1 (configuration not stated) | 15µM* | 0% | 0% | -25% | -2%
CC1CCN(S(=O)(=O)c2ccc(C(=O)Nc3nnc(-c4ccco4)o3)cc2)CC1 | 8.2µM* | -1% | 1% | 0% | nt
Clc1ccc2oc(-c3ccccc3)cc(=NCCCN3CCOCC3)c2c1 | 24% | 13µM* | 0% | 8% | 1%
COc1ccc(S(=O)(=O)Nc2cc(OC)cc3cccnc23)cc1 | ? | nt | nt | -5% | nt
Cc1ccc(C)c(N(C(=O)Cc2cccs2)C(C(=O)NC2CCCC2)c2ccc(C)o2)c1 (configuration not stated) | -1% | -1% | ? | -8%[1.84 µM] | 0%
CCN(CC)S(=O)(=O)c1ccc2c(c1)c(=O)c(C(=O)NCc1ccccc1Cl)cn2C | -30% | 0% | 1% | -4% | -2%
CC1=C(C(=O)OC2CCCCCCC2)C(c2cccc(O)c2)NC(=O)N1 (configuration not stated) | 26µM* | 0% | 0%[38.3 µM] | -19% | -13%
O=C1CCc2cc(S(=O)(=O)Nc3ccc(-c4ccccc4)cc3)ccc2N1 | 12µM* | nt | nt | 2% | nt

Compound activity (PubChem BioAssay)
